Screening data: PubChem BioAssay, Broad Institute
ERp5 inh: inhibitors of ERp5-driven insulin aggregation, primary screen, biochemical, turbidity, absorbance 650 nm, single point. Protein disulfide-isomerase A6 (Homo sapiens), Q15084. 90 min. inhibition, % at 9.99 µM. 350,000 compounds, 0.05% hits;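 active means mean replicate inhibition above about 25%, with every replicate also reaching it, limit read from the data, passing the limit was not always enough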
PDI turbidity: inhibitors of human PDI, primary screen, biochemical, turbidity, single point, plate reader; Protein disulfide-isomerase (Homo sapiens), P07237; PDI insulin aggregation turbidity, A650, 90 min; inhibition, % at 10 µM; 350,000 compounds, 0.052% hits; AID 588391, 2011;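 active means mean inhibition across replicates of 30% or more, whatever share of single replicates reach that level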
ERAP1 HTS inh: human ERAP1 aminopeptidase inhibitors, primary screen, biochemical, single point, plate reader; Endoplasmic reticulum aminopeptidase 1 (Homo sapiens), Q9NZ08; recombinant ERAP1, Leu-AMC fluorescence, 60 min; inhibition, % at 10.7 µM; 340,000 compounds, 0.15% hits; AID 652197, 2013;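 active means mean replicate inhibition of at least 30%, or all replicates individually reaching that 30% level; inactive means mean below 30% and not every replicate reaching it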;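 further: 0% = neutral control wells and 100% = L-leucinethiol positive control wells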
SIRT5 inh: SIRT5 desuccinylase inhibitors, primary screen, biochemical, fluorescence imaging, single point, set 5. NAD-dependent protein deacylase sirtuin-5, mitochondrial (Homo sapiens), Q9NXA8. Purified SirT5, succinyl-peptide AMC, trypsin-coupled fluorescence. inhibition, % at 15 µM. 330,000 compounds, 1.1% hits; in the data active means inhibition above about 15%
HDAC3 inhib: HDAC3 deacetylase inhibitors, primary screen, biochemical, fluorescence, cell-free homogeneous. recombinant HDAC3, fluorogenic peptide/trypsin coupled. Histone deacetylase 3 (Homo sapiens), O15379. 320,000 compounds, 0.15% hits. inhibition, % at 8.3 µM; in the data active means inhibition above about 26%, passing the limit was not always enough
Numbers without * were called inactive; / = no result shown; ! = a repeat was not active. The sample as a whole holds a higher share of hits than the screen did.

SMILES | ERp5 inh | PDI turbidity | ERAP1 HTS inh | SIRT5 inh | HDAC3 inhib
CN(Cc1ccccc1F)C(=O)c1ccc(NS(=O)(=O)c2ccc3[nH]c(=O)[nH]c3c2)cc1 | 3 | -6 | -1 | 31* | 3
O=C(c1coc2ccc(O)c(CN3CCOCC3)c12)C1CC1 | / | -6 | / | / | -2
O=C(NCC1CCCCC1)[C@H]1[C@H](CO)[C@H]2Cn3c(cccc3=O)[C@@H]1N2CCc1ccccc1 | -1 | / | 0 | 18* | /
C[C@H]1CN([C@@H](C)CO)C(=O)Cc2cc(NC(=O)Nc3cccc4ccccc34)ccc2O[C@@H]1CN(C)Cc1ccc(Cl)c(Cl)c1 | -1 | / | -2 | 16* | /
C[C@@H]1CCCCO[C@@H](CN(C)C(=O)Nc2ccc(C(F)(F)F)cc2)[C@@H](C)CN([C@H](C)CO)C(=O)c2cc(NS(=O)(=O)c3ccc(Cl)cc3)ccc2O1 | 0 | / | -1 | 11 | /
C[C@H]1CN([C@@H](C)CO)C(=O)c2cc(-c3ccc(C#N)cc3)cnc2O[C@@H]1CN(C)C(=O)Nc1ccc(C(F)(F)F)cc1 | 3 | / | -4 | 19* | /
Cc1ccccc1NC(=S)N/N=C/c1ccc(O)cc1O | 0 | -9 | / | 16* | 10
C[C@H]1CN([C@@H](C)CO)C(=O)c2ccccc2-c2ccccc2CO[C@H]1CN(C)S(=O)(=O)c1ccc([N+](=O)[O-])cc1 | -6 | / | 2 | 2 | /
Cc1cccc(-c2ccc([C@H]3[C@@H](CO)N4C(=O)CN(C(=O)c5cccnc5)C[C@@H]34)cc2)c1 | -6 | / | 1 | -2 | /
O=C(Cc1ccccc1F)Nc1cccc(S(=O)(=O)N2CCOCC2)c1 | 6 | -9 | 1 | 17* | 5
Cc1[nH]n(-c2ccccc2)c(=S)c1C=Nc1cccc([N+](=O)[O-])c1 | / | 4 | / | / | 55*
Cc1ccc(C2CC(=O)C=C(NCc3ccccc3)C2)cc1 (stereo not drawn) | 3 | -6 | 0 | -4 | /
C[C@H]1CN([C@@H](C)CO)C(=O)c2cc(NS(=O)(=O)c3ccccc3)ccc2O[C@H]1CN(C)CC1CCCCC1 | 4 | / | -3 | 15 | /
CC(C)C#Cc1cnc2c(c1)C(=O)N([C@@H](C)CO)C[C@@H](C)[C@H](CN(C)C(=O)c1ccccc1F)O2 | 32* | / | 1 | 5 | /
Cc1ccc(CNC(=O)COC(=O)c2c(C)noc2C)cc1 | / | 14 | / | / | 3
COc1ccc(C(=O)C2CCN(C(=S)NCCc3ccc(OC)c(OC)c3)CC2)cc1 | 0 | -1 | -6 | -3 | 2
Cc1c(CCC(=O)N[C@@H](CC(C)C)C(=O)O)c(=O)oc2cc3oc4c(c3cc12)CCCC4 | -1 | 38* | 2 | 0 | 3
CN(Cc1nccn1C)C(=O)CC1C(=O)NCCN1Cc1ccccc1C(F)(F)F (stereo not drawn) | 1 | 2 | 3 | 17* | -2
Cc1csc(NC(=O)c2ccc(C(=O)Nc3nc(C)cs3)cc2)n1 | / | / | / | / | -2
C/C=C/c1ccc2c(c1)O[C@@H](CN(C)CC1CCCCC1)[C@@H](C)CN([C@@H](C)CO)S2(=O)=O | 1 | / | 1 | 2 | /
C[C@@H]1CN([C@H](C)CO)S(=O)(=O)c2ccc(C#Cc3ccccc3F)cc2O[C@@H]1CN(C)C(=O)Cc1ccccc1 | -1 | 5 | -1 | 20*! | /
CC(C)OC(=O)c1cccc(C(=O)O)n1 | -8 | -2 | -10 | 19* | -3
CCCC#Cc1ccc([C@@H]2[C@H]3CN(C(=O)Nc4ccccc4F)CC(=O)N3[C@H]2CO)cc1 | -3 | / | 4 | -2 | /
O=C(O)Cc1c[nH]c2cccc(O)c12 | 3 | / | 2 | 33* | -1
O=C(NCCS(=O)(=O)NC1CCCC1)c1ccccc1 | 3 | -3 | 0 | 17* | -2
SMILES | ERp5 inh | PDI turbidity | ERAP1 HTS inh | SIRT5 inh | HDAC3 inhib
COCC#Cc1cnc2c(c1)C(=O)N([C@@H](C)CO)C[C@H](C)[C@H](CN(C)C(=O)c1ccc(F)cc1)O2 | 1 | / | 1 | -1 | /
O=c1c2cc(F)ccc2sn1-c1ccccc1Cl | 4 | -2 | 61* | -2 | /
CCOc1ccc2ccccc2c1C(=O)N1CCN(c2ccccc2)CC1 | -5 | 6 | 0 | 19* | 3
CC(C)C[C@@H]1COc2cc(N3CCCC3)ccc2S(=O)(=O)N1 | -2 | / | -4 | -2 | /
O=S1(=O)N[C@@H](Cc2ccccc2)COc2cccc(N3CCCCC3)c21 | 5 | / | -12 | 0 | /
CCCS(=O)(=O)N1CCN(C2CCC(C)CC2)CC1 (stereo not drawn) | -2 | -3 | 4 | -3 | /
COc1ccc(-c2[nH]ncc2CN2CCCC(C(=O)c3cccc(OC)c3)C2)cc1 (stereo not drawn) | 3 | 3 | 0 | 18* | 0
O=C(CSc1ncnc2scc(-c3ccc(F)cc3)c12)c1ccc2c(c1)OCCO2 | / | -5 | / | / | 81*
CCOc1ccc(C(C(=O)NCC2CCCO2)N(Cc2cccs2)C(=O)c2snc(C(N)=O)c2N)cc1 (stereo not drawn) | 0 | 5 | 0 | 25* | 3
CCOc1ccc(N(CC(=O)Nc2ccc(OC)cc2)C2=NC3CS(=O)(=O)CC3S2)cc1 (stereo not drawn) | -1 | / | 0 | -3 | /
CC1CCN(C(=O)C2CCC(=O)N(Cc3ccc(Cl)cc3)C2)CC1 (stereo not drawn) | -4 | 1 | -4 | 23* | -5
COC(=O)c1c(NC(=O)C2(C)Cc3ccccc3C(=O)O2)sc2c1CCCC2 (stereo not drawn) | 1 | -4 | -3 | 19* | 0
C=CCn1c(SCC(=O)c2ccc(O)c(O)c2)nnc1-c1ccc(OC)cc1 | 1 | -1 | -5 | -2 | -2
CCC(=O)Nc1ccc2c(c1)OC[C@H](C)N(C(=O)Cc1ccccn1)C[C@@H](C)[C@H](OC)CN(C)C2=O | 7 | / | 2 | -6 | /
CC1CCCCC12NC(=O)N(CC(=O)Nc1ccc(N3CCOCC3)cc1)C2=O (stereo not drawn) | 3 | 9 | 0 | 16* | 3
Oc1ccc(C[C@H]2CNC(=S)N2CC2CCCN2C[C@H](Cc2ccc(O)cc2)N2C[C@H](Cc3ccc(O)cc3)N(CC3CCCCCC3)C2=S)cc1 (stereo partly drawn) | 12 | 3 | / | 17* | /
C[C@@H]1CN([C@H](C)CO)C(=O)Cc2cc(NS(=O)(=O)c3cccs3)ccc2O[C@H]1CN(C)Cc1ccc(-c2ccccc2)cc1 | -4 | / | -1 | 9 | /
COc1cccc(OC)c1OCCOc1ccc(C(=O)c2ccccc2)cc1 | -4 | -6 | -1 | 17* | 5
C=CCc1c(O)nc(SCC(=O)c2ccccc2)[nH]c1=O | / | 3 | / | / | 37*
